Measurements: PubChem BioAssay AID449762 (Southern Research Specialized Biocontainment Screening …, 2010)
About 1,900 (0.58%) of roughly 330,000 compounds were called active. Inconclusive results (about 4%) are left out. Only a sample is shown. Measured potencies and affinities stand elsewhere. Values without a mark were called inactive. Rule as the data show it: inconclusive = inhibition above about 70% without an active follow-up result; inactive = below that.

test: M. tuberculosis growth inhibition, HTS (AID 449762);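 also: bacterial growth assessed after seven days of incubation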; conditions: M. tuberculosis H37Rv growth inhibition, 7H9 media; at 25 µM; hits give high values

Which inhibition does the source give for COc1ccc(OC2C(=O)N(Cc3ccc(F)cc3)C2c2cc(OC)c(OC)c(OC)c2)cc1 (stereo not drawn) here?
The inhibition was 20.5%.

With COc1ccc(S(=O)(=O)Cc2ccc(C(=O)NC3CCC(C)CC3)o2)cc1 (stereo not drawn) as the compound, how does the inhibition read?
The inhibition was 1.75%.

Which inhibition does the source give for Cc1ccc(C(=O)CSc2nnc3n2CCCCC3)s1 here?
Its inhibition is -7.99%.

For COCCCNC(=O)Nc1ccc2c(c1)N(C)C(=O)CS2, which inhibition is on record?
The inhibition was 1.24%.

Which inhibition does the source give for O=C(CN(CCc1ccccc1)C(=O)CNS(=O)(=O)c1ccc(F)cc1)NCc1ccco1 here?
The inhibition was 1.92%.

Which inhibition does the source give for CCCCN1CCNC[C@@H]1c1ccccc1 here?
Its inhibition is -9.81%.

Which inhibition does the source give for CCOC1OC(=O)C(Cl)=C1Nc1cc(C)ccc1C (stereo not drawn) here?
The inhibition was -3.33%.

For CCOC1OC(=O)C(Cl)=C1Nc1ccc(C)cc1C (stereo not drawn), which inhibition is on record?
The inhibition was 9.67%.

With Cc1ccc(NC(=O)C2CCN(C(=O)[C@@H]3Cc4ccccc4CN3)CC2)cc1 as the compound, how does the inhibition read?
Its inhibition is 9.95%.

Which inhibition does the source give for O=C(COC(=O)c1cc2ccccc2oc1=O)Nc1cccc(S(=O)(=O)N2CCCCCC2)c1 here?
The inhibition was -4.32%.

With CCOC(=O)Cc1csc(NC(=O)CSc2nnnn2-c2ccc(F)cc2)n1 as the compound, how does the inhibition read?
The inhibition was -5.86%.

Which inhibition does the source give for CCOC(=O)c1sc(NC(=O)CN2C(=O)NC3(CC(C)CC(C)(C)C3)C2=O)c(C(=O)OCC)c1C (stereo not drawn) here?
The inhibition was 5.68%.

Which inhibition does the source give for CCc1nnc(NC(=O)CN2C(=O)NC3(CC(C)CC(C)(C)C3)C2=O)s1 (stereo not drawn) here?
Its inhibition is -0.6%.

Which inhibition does the source give for CSCC[C@H](NC(=O)c1cccc(S(=O)(=O)N2CCN(C)CC2)c1)c1nc2ccccc2[nH]1 here?
The inhibition was -7.51%.

Which inhibition does the source give for CC(C(=O)Nc1ccc2c(c1)OCCO2)n1nnc(-c2ccccc2)n1 (stereo not drawn) here?
The inhibition was 0.15%.

For Cc1nc(C)c(CCNC(=O)c2ccccc2Br)s1, which inhibition is on record?
The inhibition was -5.7%.

Which inhibition does the source give for S=C(NC1CCCCC1)N1CCN(Cc2ccccc2)CC1 here?
Its inhibition is -15.7%.

For O=C(CC(=O)NN=C1CCCC1)NCCc1ccccc1, which inhibition is on record?
The inhibition was 4.48%.

For S=C(Nc1ccccc1)NC1CCN(Cc2ccccc2)CC1, which inhibition is on record?
Its inhibition is -9.83%.

With O=C(NCCc1ccccc1)C(=O)NN=C1CCCC1 as the compound, how does the inhibition read?
Its inhibition is -3.67%.

With CC1CCCC/C1=N\NC(=S)Nc1ccccc1 (stereo not drawn) as the compound, how does the inhibition read?
The inhibition was 0.51%.

With Cc1ccc(NC(=S)N/N=C2\CCCCC2C)cc1 (stereo not drawn) as the compound, how does the inhibition read?
Its inhibition is 5.06%.

With Cc1cccc(C)c1NC(=S)NCCc1ccccn1 as the compound, how does the inhibition read?
The inhibition was 3.14%.

For CC1(C)C[C@H](O)[C@@]23C[C@@H](OC2=O)[C@]2(C)C(=CCC4[C@@]5(C)CC[C@H](O)C(C)(C)C5CC[C@]42C)[C@@H]3C1 (stereo partly drawn), which inhibition is on record?
The inhibition was 3.65%.

Which inhibition does the source give for CCOC(=O)c1cc(CC)sc1NC(=O)COC(=O)C1CCC1 here?
The inhibition was -15.8%.

For Cc1cccc(C)c1NC(=O)CN1N=NC2C(=O)N(c3cccc(Cl)c3)C(=O)C21 (stereo not drawn), which inhibition is on record?
The inhibition was 2.55%.

With CN(C)S(=O)(=O)c1cccc(NC(=O)CSc2nc3ccccc3[nH]2)c1 as the compound, how does the inhibition read?
The inhibition was -2.08%.

With O=C(Nc1nnc(C2CC2)s1)c1cncc(Br)c1 as the compound, how does the inhibition read?
The inhibition was 5.39%.

With COc1ccc(CNC(=O)C(=O)NCCC2CCCCN2S(=O)(=O)c2cccs2)cc1 (stereo not drawn) as the compound, how does the inhibition read?
The inhibition was 5.17%.

For COc1ccc(CCNC(=O)C(=O)NCC2OCCN2S(=O)(=O)c2ccc(C)cc2)cc1OC (stereo not drawn), which inhibition is on record?
Its inhibition is -6.63%.

With Cc1ccc(NC(=O)N2CCCC2C(=O)NCC2CCCCC2)cc1 (stereo not drawn) as the compound, how does the inhibition read?
The inhibition was 5.67%.

Which inhibition does the source give for Clc1ccc(Cl)c(-c2ccc(/C=N/c3ncn[nH]3)o2)c1 here?
The inhibition was 8.33%.

With Cc1cc(C(=O)N/N=C/c2ccc(-c3ccc(C)c(Cl)c3)o2)n[nH]1 as the compound, how does the inhibition read?
The inhibition was 42.8%.

Which inhibition does the source give for Cc1ccc(/C=N/n2c(COc3ccccc3)n[nH]c2=S)cc1 here?
The inhibition was 6.13%.

Which inhibition does the source give for Cc1ccc(NC(=O)COC(=O)Cc2c[nH]c3ccccc23)cc1C here?
The inhibition was -4.13%.

Which inhibition does the source give for O=C(COC(=O)CCc1c[nH]c2ccccc12)Nc1ccc([N+](=O)[O-])cc1 here?
Its inhibition is 2.33%.

For COc1cc(/C=C/C(=O)OCC(=O)NCCC2=CCCCC2)cc(OC)c1OC, which inhibition is on record?
Its inhibition is 2.02%.

With Cc1ccccc1NS(=O)(=O)c1ccc(C(=O)N2CCN(c3ccccc3O)CC2)cc1 as the compound, how does the inhibition read?
Its inhibition is 4.31%.

Which inhibition does the source give for Cc1cccc(NS(=O)(=O)c2ccc(C(=O)N3CCCC3)cc2)c1C here?
The inhibition was -8.71%.

With OC(COCc1ccc(Cl)cc1)CN1CCCCC1 (stereo not drawn) as the compound, how does the inhibition read?
The inhibition was 1.29%.

With C=CCNC(=O)/C(C#N)=C\c1cc(Cl)c(OCC)c(OC)c1 as the compound, how does the inhibition read?
The inhibition was 7.41%.

With COc1cccc(CN(C)C(=O)CSCC(=O)Nc2cccc(C)c2)c1OC as the compound, how does the inhibition read?
Its inhibition is -5.41%.

For CC(C)C(=O)N=c1sc2cc(F)cc(F)c2n1C, which inhibition is on record?
Its inhibition is -9.4%.

Which inhibition does the source give for O=C(NCC1CC1)c1ccc(Nc2nc3ccc(Br)cc3[nH]2)cc1 here?
Its inhibition is -0.43%.

With O=C(NCc1cccs1)c1cccc(Nc2nc3ccc(Br)cc3[nH]2)c1 as the compound, how does the inhibition read?
The inhibition was -11%.

For CC(=O)Oc1ccc(-c2cccc(C(=O)NCCO)c2)cc1, which inhibition is on record?
Its inhibition is -0.93%.

For O=S(=O)(NC1CCCCC1Nc1ccccc1)c1ccccc1 (stereo not drawn), which inhibition is on record?
The inhibition was -7.27%.

With O=C(CN(c1ccc(F)cc1)S(=O)(=O)c1ccc2c(c1)OCCO2)N1CCOCC1 as the compound, how does the inhibition read?
Its inhibition is 1.58%.
